Measured values published in paper PMC11006913.

Columns and labels:
Assay in all cases: PBM; 200 nM protein, PBS
Settings in all cases: dsDNA, one strand shown
[1] = biological target: PITX2 (Homo sapiens, UniProt Q99697 72-157)
[2] = biological target: CRX (Homo sapiens, UniProt O43186 26-111, R41L)
[3] = biological target: PROP1 (Homo sapiens, UniProt O75360 56-141)
[4] = biological target: PROP1 (Homo sapiens, UniProt O75360 56-141, R99H)
[5] = biological target: PROP1 (Homo sapiens, UniProt O75360 56-141, F88S)
Chain of PROP1 (Homo sapiens, UniProt O75360 56-141, F88S) (O75360 56-141 F88S): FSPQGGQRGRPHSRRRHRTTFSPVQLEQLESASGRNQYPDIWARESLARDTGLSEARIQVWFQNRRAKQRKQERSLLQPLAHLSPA

[6] = biological target: HOXD13 (Homo sapiens, UniProt P35453 263-343)
Chain of HOXD13 (P35453 263-343): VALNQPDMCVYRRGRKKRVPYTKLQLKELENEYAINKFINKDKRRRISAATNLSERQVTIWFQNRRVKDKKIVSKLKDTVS

[7] = biological target: NKX3-2 (Homo sapiens, UniProt P78367 192-278, P234S)
Chain of NKX3-2 (Homo sapiens, UniProt P78367 192-278, P234S) (P78367 192-278 P234S): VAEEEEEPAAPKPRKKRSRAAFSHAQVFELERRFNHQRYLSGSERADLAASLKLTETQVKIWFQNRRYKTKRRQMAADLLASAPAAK

[8] = biological target: NKX3-2 (Homo sapiens, UniProt P78367 192-278)
Chain of NKX3-2 (Homo sapiens, UniProt P78367 192-278) (P78367 192-278): as the sequence (P78367 192-278 P234S) above, with S43P counted along it

[9] = biological target: SHOX (Homo sapiens, UniProt O15266 103-189, R173C)
Chain of SHOX (O15266 103-189 R173C): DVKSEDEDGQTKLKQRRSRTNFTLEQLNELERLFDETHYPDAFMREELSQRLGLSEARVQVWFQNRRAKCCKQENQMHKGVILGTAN

[10] = biological target: HESX1 (Homo sapiens, UniProt Q9UBX0 95-180, R109Q)
Chain of HESX1 (Q9UBX0 95-180 R109Q): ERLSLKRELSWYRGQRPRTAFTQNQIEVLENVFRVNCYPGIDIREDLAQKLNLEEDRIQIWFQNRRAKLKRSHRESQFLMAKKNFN

[11] = biological target: HOXC10 (Homo sapiens, UniProt Q9NYD6 254-340, K271E)
Chain of HOXC10 (Q9NYD6 254-340 K271E): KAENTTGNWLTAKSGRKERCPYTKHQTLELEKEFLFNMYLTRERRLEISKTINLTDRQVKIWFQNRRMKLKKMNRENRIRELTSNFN

Chain of PROP1 (Homo sapiens, UniProt O75360 56-141) (O75360 56-141): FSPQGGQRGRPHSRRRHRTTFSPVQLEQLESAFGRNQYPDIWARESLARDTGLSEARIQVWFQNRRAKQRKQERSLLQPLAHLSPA
Chain of CRX (O43186 26-111 R41L): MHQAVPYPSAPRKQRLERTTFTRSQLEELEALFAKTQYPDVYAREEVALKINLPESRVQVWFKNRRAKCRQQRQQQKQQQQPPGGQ
Chain of PROP1 (Homo sapiens, UniProt O75360 56-141, R99H) (O75360 56-141 R99H): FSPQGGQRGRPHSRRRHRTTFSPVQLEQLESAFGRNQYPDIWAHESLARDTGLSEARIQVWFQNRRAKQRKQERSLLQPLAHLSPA

CTAAGCCC was tested, and the binding signal [1] was 12.3 upbm affinity estimate (log intensity, higher = more binding, comparable within an allelic series) and the binding signal [2] was 11.5 upbm affinity estimate (log intensity, higher = more binding, comparable within an allelic series).

With AGGAGGCC the binding signal [1] was 8.05 upbm affinity estimate (log intensity, higher = more binding, comparable within an allelic series), the binding signal [3] was 6.87 upbm affinity estimate (log intensity, higher = more binding, comparable within an allelic series) and the binding signal [4] was 6.81 upbm affinity estimate (log intensity, higher = more binding, comparable within an allelic series). The binding signal [5] was 6.57 upbm affinity estimate (log intensity, higher = more binding, comparable within an allelic series).

With ACGATATA the binding signal [6] was 10.9 upbm affinity estimate (log intensity, higher = more binding, comparable within an allelic series).

GGTTTATA was tested, and the binding signal [1] was 10.5 upbm affinity estimate (log intensity, higher = more binding, comparable within an allelic series) and the binding signal [3] was 7.99 upbm affinity estimate (log intensity, higher = more binding, comparable within an allelic series).

With TATTTAGA the binding signal [6] was 10.6 upbm affinity estimate (log intensity, higher = more binding, comparable within an allelic series).

TATATGCA was tested, and the binding signal [6] was 10.8 upbm affinity estimate (log intensity, higher = more binding, comparable within an allelic series).

For GAGATATC, the binding signal [1] was 8.8 upbm affinity estimate (log intensity, higher = more binding, comparable within an allelic series).

TATATCAA was tested, and the binding signal [6] was 10.8 upbm affinity estimate (log intensity, higher = more binding, comparable within an allelic series).

In the case of TATTGCGA, the binding signal [6] is reported as 10.6 upbm affinity estimate (log intensity, higher = more binding, comparable within an allelic series).

With ATCATTCA the binding signal [6] was 10.6 upbm affinity estimate (log intensity, higher = more binding, comparable within an allelic series).

ATGAGCCC was tested, and the binding signal [1] was 9.64 upbm affinity estimate (log intensity, higher = more binding, comparable within an allelic series).

For CGATTTAA, the binding signal [6] was 10.9 upbm affinity estimate (log intensity, higher = more binding, comparable within an allelic series).

In the case of ATCCTTAC, the binding signal [1] is reported as 9.47 upbm affinity estimate (log intensity, higher = more binding, comparable within an allelic series).

In the case of GTCCACTA, the binding signal [1] is reported as 7.94 upbm affinity estimate (log intensity, higher = more binding, comparable within an allelic series).

For AGAGTTAA, the binding signal [6] was 10.7 upbm affinity estimate (log intensity, higher = more binding, comparable within an allelic series).

In the case of ACTTAATC, the binding signal [1] is reported as 12.3 upbm affinity estimate (log intensity, higher = more binding, comparable within an allelic series) and the binding signal [2] is reported as 12.4 upbm affinity estimate (log intensity, higher = more binding, comparable within an allelic series).

With CATCGACC the binding signal [1] was 8.07 upbm affinity estimate (log intensity, higher = more binding, comparable within an allelic series), the binding signal [7] was 10.6 upbm affinity estimate (log intensity, higher = more binding, comparable within an allelic series) and the binding signal [8] was 10.6 upbm affinity estimate (log intensity, higher = more binding, comparable within an allelic series).

In the case of CGGATTTA, the binding signal [1] is reported as 12.3 upbm affinity estimate (log intensity, higher = more binding, comparable within an allelic series) and the binding signal [2] is reported as 12.3 upbm affinity estimate (log intensity, higher = more binding, comparable within an allelic series).

For ATCTAATG, the binding signal [1] was 9.77 upbm affinity estimate (log intensity, higher = more binding, comparable within an allelic series).

With TGGCTTAA the binding signal [1] was 12.3 upbm affinity estimate (log intensity, higher = more binding, comparable within an allelic series) and the binding signal [2] was 11.5 upbm affinity estimate (log intensity, higher = more binding, comparable within an allelic series).

AATTAGGT was tested, and the binding signal [9] was 9.2 upbm affinity estimate (log intensity, higher = more binding, comparable within an allelic series), the binding signal [3] was 11 upbm affinity estimate (log intensity, higher = more binding, comparable within an allelic series) and the binding signal [10] was 8.66 upbm affinity estimate (log intensity, higher = more binding, comparable within an allelic series). The binding signal [4] was 10.6 upbm affinity estimate (log intensity, higher = more binding, comparable within an allelic series) and the binding signal [5] was 7.74 upbm affinity estimate (log intensity, higher = more binding, comparable within an allelic series).

With AATAATGC the binding signal [6] was 10.8 upbm affinity estimate (log intensity, higher = more binding, comparable within an allelic series).

With AAGTTGTA the binding signal [6] was 10.7 upbm affinity estimate (log intensity, higher = more binding, comparable within an allelic series).

ACATAAAT was tested, and the binding signal [11] was 11.3 upbm affinity estimate (log intensity, higher = more binding, comparable within an allelic series).

With GCAGTAAA the binding signal [11] was 11.1 upbm affinity estimate (log intensity, higher = more binding, comparable within an allelic series).
